RmlC RmlD mix: mixture blocks RmlC and RmlD coupled enzyme activity; RmlC/RmlD coupled enzyme inhibition, 384-well mixture HTS; inhibition, % at 5.5 µM; actives 0.39% (n = 110,000); in the data active = inhibition above about 30%, passing the limit was not always enough
YopH PTP inh: blocks Yersinia enterocolitica YopH tyrosine phosphatase; actives 0.16% (n = 140,000); AID 898; fluorescence Ex485/Em525; inhibition, % (no concentration beside the values); in the data active = inhibition above about 50%
RmlCD fluor art: RmlC/RmlD fluorescence artifact, counter-screen | shares compounds with RmlC RmlD mix | RmlC/RmlD assay fluorescence artifact counter-screen | calls only | actives 96% (n = 360); call rule not given here;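 note: compound alone with no enzyme and no substrates present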
Each line names hits and unclear results; the compound was inactive in the other large screens (follow-up assays come after a bar, where shown). Sampled rows, rich in hits. Any-hit rate of the full collection: about 0.44%.

CN(C)C(=S)SCC(=O)Nc1ccc(Cl)cc1Cl	none (no result: RmlC RmlD mix)
C=CCOC(=O)C1=C[C@@H](c2csc3ccccc23)C[C@@H](OCCCCO)O1	none (no result: YopH PTP inh)
COc1cc(=O)n(C)c2cc(N(C)C)ccc12	RmlC RmlD mix 80 | RmlCD fluor art active
COc1ccccc1CN1[C@@H](CC(=O)O)c2cc(F)ccc2S1(=O)=O	none (no result: YopH PTP inh)
CC(C)c1cc(NCCCN2CCOCC2)n2c(nc3ccccc32)c1C#N	RmlC RmlD mix 45 | RmlCD fluor art active
CNC(=O)c1ccc(-c2ccc(OC)cc2)s1	RmlC RmlD mix 85 | RmlCD fluor art active
COc1ccc(-c2oc3ccc(-c4cc(OC)c(OC)c(OC)c4)cc3c2-c2ccc(OC)cc2)cc1	none (no result: YopH PTP inh)
CC(=O)Nc1c(NC(C)C)c2ccccc2oc1=O	none
CC1(C)Cc2nc(N3CCOCC3)c(C#N)cc2CO1	none
C=CCn1c2ccccc2c2nnc(SCN3C(=O)c4ccccc4C3=O)nc21	RmlC RmlD mix 50 | RmlCD fluor art inactive
Nc1ccc(-c2nc3c(Cl)cc(N)cc3[nH]2)cc1	RmlC RmlD mix 50 | RmlCD fluor art active
O=C(NNS(=O)(=O)c1ccc(Cl)cc1)c1cc(-c2ccccc2)nc2ccccc12	none (no result: RmlC RmlD mix)
COC(=O)c1c(N)n(-c2ccc(NC(C)=O)cc2)c2nc3ccccc3nc12	RmlC RmlD mix 64 | RmlCD fluor art active
COc1ccc(-c2cn3cccnc3n2)cc1NC(=O)c1ccc(Br)o1	none
COc1ccc(-c2cc(=O)oc3c(C)c(O)c(CN(C)C)cc23)cc1	none
C=CCn1c(SCC(=O)NC(=O)c2cccc([N+](=O)[O-])c2)nnc1-c1ccccc1	none (no result: RmlC RmlD mix)
CCOCC(=O)Nc1ccc(-c2cn3cccnc3n2)cc1	RmlC RmlD mix 106 | RmlCD fluor art active
COC1=C(Nc2ccc(C)cc2)C(=O)c2ccccc2C1=O	none (no result: RmlC RmlD mix)
CCN(c1ccc(NC(=O)CN2C(=O)NC3(CCOc4ccccc43)C2=O)cc1)C(C)C (stereo unspecified)	none
CCOc1ccccc1NS(=O)(=O)c1ccc2c(c1)n(C)c(=O)c(=O)n2C	none (no result: RmlC RmlD mix)
COc1cc2[nH]c(=O)n(CCCC(=O)N3CC=C(c4ccccc4)CC3)c(=O)c2cc1OC	RmlC RmlD mix 52 | RmlCD fluor art inactive
CCC1=C[C@H]2CN(C1)Cc1c([nH]c3ccccc13)[C@@](C(=O)OC)(c1cc3c(cc1OC)N(C)[C@H]1[C@@](O)(C(=O)OC)[C@H](OC(C)=O)[C@]4(CC)C=CCN5CC[C@]31[C@@H]54)C2	none (no result: YopH PTP inh)
CCOC(=O)c1cc2c(=O)n3ccccc3nc2n(CC(C)C)c1=NC(=O)c1ccco1	none
COc1ccc(CN2CC[C@H]3C=CC[C@@H](C(=O)Nc4ccc(Cl)c(C(F)(F)F)c4)[C@H]3C2=O)cc1OC	none (no result: YopH PTP inh)
COc1ccc(C(=O)CN2CCN(S(=O)(=O)c3cccc([N+](=O)[O-])c3)CC2)cc1	none (no result: RmlC RmlD mix)
Cc1coc2c(C)c3oc(=O)c4c(c3cc12)CCCC4	none (no result: YopH PTP inh)
COCCCNC(=O)CCCOc1ccccc1	none
CSc1nc2ccc(NS(=O)(=O)c3cccc(Cl)c3Cl)cc2s1	none (no result: RmlC RmlD mix)
COc1ccc(C(=O)/C=C/c2ccc(O)cc2)cc1	none (no result: YopH PTP inh)
CCc1c(C)c2cc(Cl)c(O)c(CN(CC)CC)c2oc1=O	RmlC RmlD mix 106 | RmlCD fluor art active
COc1ccccc1NS(=O)(=O)c1cc(NC(=O)c2ccc3c(c2)OCCO3)ccc1C	none (no result: RmlC RmlD mix)
CC1(C)Cc2nc(NCCCO)c(C#N)cc2CO1	RmlC RmlD mix 44 | RmlCD fluor art active
CCOC(=O)c1cc2c(=O)n3ccccc3nc2n(CCCOC)c1=NC(=O)C(C)(C)C	none
COc1ccccc1N=c1oc2cc(O)ccc2cc1C(=O)NCC1CCCO1 (stereo unspecified)	none
Cc1ccc(S(=O)(=O)N2CCC(=O)N(C(COCc3cccc(C(F)(F)F)c3)C(C)C)CC2)cc1 (stereo unspecified)	none
CCc1cc(-c2n[nH]c(C)c2Oc2ccc(C(C)C)cc2)c(O)cc1O	none
Cc1cc(NCCCn2ccnc2)n2c(nc3ccccc32)c1C#N	RmlC RmlD mix 85 | RmlCD fluor art active
O=C(CCCn1c(=O)[nH]c2ccccc2c1=O)N1CCN(c2ccccn2)CC1	none (no result: RmlC RmlD mix)
CN(C)CCNc1oc(-c2ccccc2F)nc1C#N	RmlC RmlD mix 46 | RmlCD fluor art active
COc1ccc(-c2nc(-c3cccs3)c(-c3cccs3)[nH]2)cc1O	none
CCOc1ccc(Br)cc1S(=O)(=O)Nc1cccc(S(=O)(=O)N(C)c2ccccc2)c1	none (no result: RmlC RmlD mix)
CC(C)(C)[C@H]1C=C(C(N)=O)O[C@@H](OCc2ccc(CO)cc2)C1	none (no result: YopH PTP inh)
Nc1ccc2nc(-c3ccc(N)c(Cl)c3)[nH]c2c1	RmlC RmlD mix 40 | RmlCD fluor art active
COC(=O)c1ccc2c(c1)C(C)(C)C(/C=C/c1ccc(OC)c(OC)c1OC)=[N+]2C	RmlC RmlD mix 45 | RmlCD fluor art active
C=CCc1cccc2cc(C(=O)Nc3ccc(F)cc3)c(=O)oc12	none (no result: RmlC RmlD mix)
CCOc1ccc(Nc2oc(-c3cccc(Cl)c3)nc2C#N)cc1	RmlC RmlD mix 36 | RmlCD fluor art active
Cc1c(C)c2cc(Cl)c(O)c(CN(C)C)c2oc1=O	RmlC RmlD mix 63 | RmlCD fluor art active
CC1(C)CC(=O)C=C(Nc2cccc(O)c2)C1	none
O=C(Nc1nc2ccccc2s1)c1ccc(OCC2CCCO2)cc1 (stereo unspecified)	none (no result: RmlC RmlD mix)

Screens as filed in PubChem.
